LYPLA2 counter: blocks human lysophospholipase 2, a PME1 counter-screen; O95372; recombinant LYPLA2, FP-Rh probe fluorescence polarization; inhibition, % at 5.9 µM; actives 0.38% (n = 320,000); AID 2177;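 active means inhibition above the screen-wide mean plus 3 SD, limit set per campaign, cut at about 26% in these data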
PME-1 primary: PME-1 (human) inhibition | Q9Y570 | recombinant PME-1, FP-Rh probe fluorescence polarization | inhibition, % at 5.9 µM | actives 0.53% (n = 320,000);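 active means inhibition above the campaign mean of all compounds plus 3 SD, cut at about 26% in these data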;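 further: competitive labeling of PME-1 active site by serine hydrolase directed probe; inhibitors block probe labeling so polarization falls and inhibition rises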
Target sequence (Q9Y570 whole entry, looked up): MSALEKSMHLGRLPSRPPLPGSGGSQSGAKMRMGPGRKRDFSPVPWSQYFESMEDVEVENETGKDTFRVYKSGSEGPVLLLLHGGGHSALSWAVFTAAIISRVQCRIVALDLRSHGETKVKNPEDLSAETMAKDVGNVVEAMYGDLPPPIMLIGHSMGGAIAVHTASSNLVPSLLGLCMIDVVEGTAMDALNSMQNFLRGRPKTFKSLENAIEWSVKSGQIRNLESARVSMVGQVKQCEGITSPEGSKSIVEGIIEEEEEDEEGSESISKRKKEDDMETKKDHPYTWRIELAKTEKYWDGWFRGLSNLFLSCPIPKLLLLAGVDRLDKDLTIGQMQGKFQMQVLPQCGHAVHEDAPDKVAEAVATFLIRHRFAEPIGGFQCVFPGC
LYPLA1 inh: counter-screen for PME1 inhibitors: inhibitors of human LYPLA1 | O75608 | actives 0.16% (n = 320,000) | inhibition, % at 5.9 µM | recombinant LYPLA1, FP-Rh probe fluorescence polarization;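 active means inhibition above the mean of all tested compounds plus 3 SD, set per campaign, cut at about 14% in these data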;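 further: inhibitors block serine hydrolase probe labeling of LYPLA1 so polarization falls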
GSTO1 counter: counter-screen for RBBP9 inhibitors: inhibitors of human GSTO1; P78417; recombinant GSTO1, activity-based probe fluorescence polarization; inhibition, % at 5.96 µM; actives 1.1% (n = 300,000); AID 1974;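 active means inhibition above the campaign mean inhibition plus 3 SD, cut at about 35% in these data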
Target sequence (P78417 whole entry, looked up): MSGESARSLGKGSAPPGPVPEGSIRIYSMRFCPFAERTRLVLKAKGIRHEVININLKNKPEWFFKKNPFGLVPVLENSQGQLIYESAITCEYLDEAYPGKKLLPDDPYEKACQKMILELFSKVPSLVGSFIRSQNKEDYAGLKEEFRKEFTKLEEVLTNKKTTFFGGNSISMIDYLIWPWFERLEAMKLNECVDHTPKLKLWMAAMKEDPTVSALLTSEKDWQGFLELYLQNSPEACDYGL
PAD4 inh: blocks human protein arginine deiminase 4. recombinant PAD4, RCA probe fluorescence polarization. Q9UM07. AID 485272. actives 0.41% (n = 330,000). inhibition, % at 6.36 µM;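 active means percent inhibition above a cutoff equal to the mean of all tested compounds plus 3 SD, cut at about 15% in these data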
Fam108B counter: counter-screen for RBBP9 inhibitors: inhibitors of mouse Fam108B | inhibition, % at 9.51 µM | AID 1947 | actives 0.33% (n = 300,000) | recombinant Fam108B, FP-Rh probe fluorescence polarization;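 active means inhibition above the screen mean inhibition plus 3 SD, computed separately per campaign, cut at about 18% in these data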;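 further: inhibitors lower polarization as less probe binds the enzyme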
PAD4 FP conf: PAD4 (human) inhibition, confirmed | recombinant PAD4, RCA probe fluorescence polarization | AID 488796 | inhibition, % at 6.36 µM | actives 28% (n = 1,200) | shares compounds with PAD4 inh;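 active means mean inhibition across replicates above the hit cutoff set by the earlier primary screen, cut at about 15% in these data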;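 further: inhibitors block active-site labeling by the probe so polarization falls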
Numbers stand for hits; . = inactive; / = no result given. This is a sample that favours compounds with a hit; in the whole collection about 1.8% have one here.

SMILES	LYPLA2 counter	PME-1 primary	LYPLA1 inh	GSTO1 counter	PAD4 inh	Fam108B counter	PAD4 FP conf
C[C@@H](O)CC(=O)O	.	.	.	.	.	.	/
CC1(c2ccc([N+](=O)[O-])cc2)Nc2ccccc2S1 (stereo unspecified)	.	.	.	.	17.1	.	.
CCCC(=O)N(c1ccc2oc(=O)sc2c1)S(=O)(=O)c1ccccc1	.	.	.	.	22	.	.
C(=N\n1cnnc1)/c1ccc2c(c1)OCCO2	.	.	.	.	17.9	.	.
O=C(N/N=C/c1cn(-c2cccs2)nc1-c1ccccc1)c1ccccc1O	.	.	.	.	27	.	.
O=C(COc1ccc(Cl)cc1)Nc1ccc(NC(=O)c2ccco2)cc1	.	.	.	.	27	.	.
COc1ccc(-c2cc(C(=O)OC(C)C(=O)Nc3c(C)n(C)n(-c4ccccc4)c3=O)c3ccccc3n2)cc1 (stereo unspecified)	.	.	.	.	.	.	/
CCOC(=O)c1sc(Nc2ccc(OCC)cc2)nc1C	.	.	.	.	.	.	/
COc1ccc(-c2cn3nc(SCC(=O)NCC4CCCO4)ccc3n2)cc1 (stereo unspecified)	.	.	.	.	.	.	/
O=C(O)CC/C(=N\NC(=O)CNC(=O)c1ccc(F)cc1)c1ccccc1	.	.	.	.	17.7	.	.
COc1ccc(OCC(=O)NC2CCCN(Cc3ccc(Cl)cc3)C2)cc1 (stereo unspecified)	.	.	.	.	.	.	/
CN(CCO)c1nc(N)c2c(N)nc3c(c2c1C#N)CC(=O)N3C1CCCC1	.	.	.	.	15.9	.	.
O=C(N/N=C/c1ccccc1)c1ccc(N2CCCC2=O)cc1	.	.	.	.	.	.	/
COc1cc(/C=N/NC(=O)c2cc(-c3ccco3)nc3ccccc23)cc(OC)c1O	.	.	.	.	.	.	/
CN(C)c1ccc(NC(=O)CSc2nc3ccccc3c(=O)n2C2CCCCC2)cc1	.	.	.	.	.	.	/
CC(=O)N(c1ccc2oc(=O)sc2c1)S(=O)(=O)c1cccc2cccnc12	.	.	.	.	33	.	22
Cc1cc(=O)[nH]c(NN)n1	.	.	.	.	15.8	.	.
CCC(Sc1nc(C)cc(C)n1)C(=O)NC1=NN=C(c2ccc(C)cc2)CS1 (stereo unspecified)	.	.	.	.	66.1	.	55.4
CCc1nn(C(CC)C(=O)NCCCN2CC(C)CC(C)C2)c(=O)c2cc3oc(C)cc3n12 (stereo unspecified)	.	.	.	.	.	.	/
CC(=O)N1CCN(C(=O)c2ccc(C)c(S(=O)(=O)N3CCCCC3)c2)CC1	/	/	/	/	.	/	/
COC(=O)C1CN(C(=O)COc2ccc(Cl)cc2C)c2ccccc2O1 (stereo unspecified)	.	.	.	.	.	.	/
Cc1oc2cc(O)ccc2c(=O)c1-c1nncn1-c1ccccc1	.	.	.	.	18.0	.	15.7
CN1C(=O)c2cccc(NCCCN3C(=O)c4ccccc4C3=O)c2C1=O	.	.	.	.	.	.	/
CC1CCC/C(=C\Nc2ccc(O)cc2)C1=O (stereo unspecified)	.	.	.	36.7	28.1	.	.
CC1(C)Nc2ccccc2C(=O)N1c1ccccc1	.	.	.	.	.	.	/
SMILES	LYPLA2 counter	PME-1 primary	LYPLA1 inh	GSTO1 counter	PAD4 inh	Fam108B counter	PAD4 FP conf
N#CC(C#N)=C1C=C2C=C(N3CCCCC3)CCC2CC1 (stereo unspecified)	.	.	.	.	49	.	21
C[C@H](CO)N1C[C@H](C)[C@@H](CN(C)S(C)(=O)=O)Oc2ccc(NC(=O)Cn3cnnn3)cc2C1=O	/	/	/	/	.	/	/
CCOc1ccc(NC(=O)CSc2nncc(=O)n2N)cc1	.	.	.	.	15	.	.
CC(C(=O)O)C(=O)O	.	.	.	.	39.2	.	.
O=C(Nc1ccccc1)c1ccc(Nc2c([N+](=O)[O-])cc([N+](=O)[O-])c3ccccc23)cc1	.	.	.	.	.	.	/
CSCCC(NC(=O)/C(=C/c1ccco1)NC(=O)c1ccco1)C(=O)O (stereo unspecified)	.	.	.	.	.	.	/
Cc1cccc(C)c1NC(=O)CN1C(=O)S/C(=C\c2cccn2C)C1=O	.	.	.	.	.	.	/
O=C1CSC(c2ccccc2O)N1Cc1ccccc1 (stereo unspecified)	.	.	.	.	40.5	.	.
O=C(O)c1ccccc1SSc1ccccc1C(=O)O	.	.	.	.	45	.	38
O=C(CSc1nncc2ccccc12)N1CCCCC1	.	.	.	.	17	.	.
CC(C)c1ccc(N(C(=O)c2cc3ccccc3oc2=O)C2C=CS(=O)(=O)C2)cc1 (stereo unspecified)	.	.	.	.	17	.	.
CC1CCCC(C)N1C(=O)COC(=O)Cc1ccc(F)cc1 (stereo unspecified)	.	.	.	.	.	.	/
Cc1cc(C)c(C#N)c(Sc2ccccc2N)n1	.	.	.	.	20.5	.	52.0
CCCCn1c(N)c(N(CCC(C)C)C(=O)COC(=O)/C=C/c2ccc(F)cc2)c(=O)[nH]c1=O	/	/	/	/	.	/	/
O=C(CNC(=O)c1ccc(Cl)cc1Cl)OCCOc1ccccc1F	/	/	/	/	.	/	/
O=C(O)CCC(=O)Nc1ccc(Br)c(Cl)c1	.	.	.	.	.	.	/
CN(C)c1ccc(N/C=C/C(=O)c2ccc(F)cc2)cc1	.	.	.	45.5	31.2	.	.
COc1ccc(/C(C)=N/NC(=O)c2ccncc2)cc1	.	.	.	.	.	.	/
CCCCC1=CC2=C(c3ccco3)C(=O)C(C)(OC(=O)c3ccc(OC)cc3)C(=O)C2=CN1CCc1ccccn1 (stereo unspecified)	.	.	.	.	28	.	.
COc1cccc2cc(C(=O)NC3CC(C)(C)NC(C)(C)C3)c(=O)oc12	.	.	.	.	79	.	.
CN(CC(=O)NCc1ccco1)CC(=O)Nc1c(Cl)cccc1Cl	.	.	.	/	.	/	/
Cc1cccc(NC(=O)CN2C(=O)S/C(=C\C(=O)Nc3ccc(Cl)cc3)C2=O)c1	.	.	.	.	.	.	/
Cc1ccc(N2C(=O)C3CCC(C)(C2=O)C3(C)C)cc1 (stereo unspecified)	.	.	.	.	.	.	/
COc1ccc(NC(=O)CCS(=O)(=O)c2ccc(OC)cc2)cc1	.	.	.	.	20	.	.
COC(=O)/C=C/c1cnc[nH]1	.	.	.	.	.	.	/
Cc1c(NC(=O)C(C)OC(=O)c2cc(-c3cccc4ccccc34)nc3ccccc23)c(=O)n(-c2ccccc2)n1C (stereo unspecified)	.	.	.	.	18.6	.	.
